# Laboratory results reported in PubChem BioAssay AID1851 (National Center for Advancing Translational Sciences (NCATS), 2009).
# Where “and” joins values, the source holds several entries; their conditions need not be identical. Equal entries are not always repeated. Screen size: about 16,000 compounds; about 2,600 (16%) were called active. Inconclusive results (about 20%) are left out. The call rests on the fitted dose curve; in most records, active means well fitted curve in the direction sought with a large enough effect; inconclusive means small, poorly fitted or top-dose-only effect, or effect the other way; inactive means no such curve, though single readings can be large or run the other way. A selection follows. Some structures have more than one record in an assay (separate samples or runs), and their calls can disagree.
# Biological target: Cytochrome P450 2D6 (Homo sapiens) (UniProt P10635)
# Test: Cytochrome panel assay with activity outcomes
# Conditions: recombinant CYP, pro-luciferin dealkylation, luminescence, p450-cyp2d6; series mostly up to 57.1 µM
# On the % scale 0 is the no-effect control and ±100 the full control effect.
# Cytochrome P450 2D6 (Homo sapiens), sequence (P10635 whole entry, looked up): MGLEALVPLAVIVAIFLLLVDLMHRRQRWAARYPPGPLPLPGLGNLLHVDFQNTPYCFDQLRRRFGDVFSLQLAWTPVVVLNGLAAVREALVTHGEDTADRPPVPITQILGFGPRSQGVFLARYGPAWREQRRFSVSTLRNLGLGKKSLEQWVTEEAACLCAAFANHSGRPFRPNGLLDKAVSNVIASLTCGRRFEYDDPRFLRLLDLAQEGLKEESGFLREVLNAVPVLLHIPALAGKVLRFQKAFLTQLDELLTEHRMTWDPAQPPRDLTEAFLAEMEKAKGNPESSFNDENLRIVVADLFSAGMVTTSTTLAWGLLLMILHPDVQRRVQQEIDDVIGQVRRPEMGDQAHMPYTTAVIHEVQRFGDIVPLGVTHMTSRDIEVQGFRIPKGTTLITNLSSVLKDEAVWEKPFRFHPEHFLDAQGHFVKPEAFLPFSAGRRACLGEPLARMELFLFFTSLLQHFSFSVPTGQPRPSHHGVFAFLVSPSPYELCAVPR
SMILES,AC50,"activity, negative = inhibition"
CC(C)Cn1c(-c2ccc(Cl)cc2)cnc1SCC(=O)N1CCOCC1,inactive,
O=C(O)CN(CCN(CC(=O)O)CC(=O)O)CC(=O)O.[Mn],,9.26% [at 11.4 µM] (inactive)
Clc1ccc(COC(Cn2ccnc2)c2ccc(Cl)cc2Cl)c(Cl)c1 (stereo not given),1 µM (active),
O=C1c2cccc3cccc(c23)C(=O)N1CC1CCN(CC(O)COc2ccc3ccccc3c2)CC1 (stereo not given),0.708 µM (active),
COc1ccc2cc3cc(C(=O)Nc4ccc5c(c4)OCO5)oc3nc2c1,inactive,
C[C@@H](C(=O)O)[C@H]1C[C@]1(C)[C@H](NC(=O)OCc1ccccc1)c1ccccc1,inactive,
c1ccc(/C(=N/Nc2nc3ccccc3s2)c2ccccn2)cc1,,-1.95% [at 11.4 µM] (inactive)
CC1(C)Cc2c(sc3c2C(=O)N(c2ccccc2)C2=NCCN23)CS1,inactive,
COCCn1c(=O)[nH]c2cc(C(=O)N3CCN(c4ccccc4OC)CC3)ccc2c1=O,inactive,
Cc1cc(Cl)nc(NC(=O)CSc2ccc(Cl)cc2)n1,,18.7% [at 11.4 µM] (inactive)
COC(=O)C1=C(C)NC(=O)NC1c1ccsc1 (stereo not given),inactive,
COC(=O)C(C)Sc1nc2c(cnn2-c2ccc(C)cc2)c(=O)[nH]1 (stereo not given),inactive,
COc1cccc(OC)c1C(=O)Nc1cc(C)on1,inactive,
CC(=O)[C@@]1(O)CC[C@H]2[C@H]3C[C@@H](C)C4=CC(=O)C=C[C@]4(C)[C@@]3(F)[C@@H](O)C[C@]21C,,-0.238% [at 25.6 µM] (inactive)
CNC(=S)NNC(=O)c1sccc1OCc1ccc(C)cc1,inactive,
Cc1cc(C)cc(NC(=O)C/C(N)=N/O)c1,inactive,
O=C1c2ccccc2C(=O)c2c(NC3CCCCC3)ccc(Nc3ccc(S(=O)(=O)O)cc3)c21,,-10.8% [at 11.4 µM] (inactive)
Cn1c(=O)c2[nH]c(COCc3nc4c([nH]3)c(=O)n(C)c(=O)n4C)nc2n(C)c1=O,,3.11% [at 11.4 µM] (inactive)
CCCN[C@@H](C)C(=O)Nc1c(C)csc1C(=O)OC,,-8.72% [at 25.6 µM] (inactive)
Cc1cc(C)cc(N(C(=O)C2CCCC2)C2C=CS(=O)(=O)C2)c1 (stereo not given),inactive,
Cc1cc(C)c(C#N)c(OCC(=O)c2ccc(Br)cc2)n1,inactive,

SMILES,AC50,"activity, negative = inhibition"
COc1ccc(S(=O)(=O)NCc2ccc(C(=O)N3CCN(c4ccccn4)CC3)cc2)cc1,inactive,
CC(=O)Nc1ccc2c(c1)C(=Nc1ccc(C(=O)O)cc1)c1ccccc1-2,,13% [at 11.4 µM] (inactive)
Cc1nc2cnc(Oc3ccccc3)nc2n(C2CC2)c1=O,inactive,
CN1CCCC[C@@H]1CCN1c2ccccc2Sc2ccc(S(C)=O)cc21 (stereo not given in full),0.1 µM (active),0.0782% [at 11.4 µM] (inactive)
CN=C(NC#N)Nc1ccc(C2=NNC(=O)C[C@@H]2C)cc1,inactive,
N[C@H](CCC(=O)NCS(=O)(=O)O)C(=O)O,inactive,
CCCn1nc(Oc2nc(NCC)nc(NC(C)C)n2)ccc1=O,inactive,
OC[C@@H](O)CNc1ncnc2ccccc12,,3.48% [at 11.4 µM] (inactive)
CN(C)Cc1ccc(C(C)(C)C)cc1-c1cc(C(C)(C)C)ccc1CN(C)C,,-2% [at 11.4 µM] (inactive)
C/C(CCN1CCCCc2nc(C)c(C)cc21)=N\O[C@@H](C)c1cn([C@H](CO)Cc2ccccc2)nn1,,-8.6% [at 11.4 µM] (inactive) and -9.25% [at 11.4 µM] (inactive)
O=C(O)CSCCc1ccccc1,,-0.751% [at 11.4 µM] (inactive)
COCCNC(=O)CSc1nc2ccc(N3CCOCC3)cc2c(=O)n1Cc1ccc(OC)cc1,inactive,
CSc1ccc(NC(=O)NCCN2CCc3ccccc3C2)cc1,5.01 µM (active),
Cc1cc(C)c(S(=O)(=O)NCC2CCC(C(=O)NCc3ccc4c(c3)OCO4)CC2)c(C)c1 (stereo not given),12.6 µM (active),
CCCCCCCCC(=O)NCc1cc(OC)c(O)cc1I,7.94 µM (active),
CN(C)c1ccc(-c2cncnc2Nc2ccc(F)cc2)cc1,25.1 µM (active),
CC(C)(C)NC[C@H](O)COc1cccc2c1CCC(=O)N2,inactive,
Cc1ccc(S(=O)(=O)NCc2cccc([N+](=O)[O-])c2)cc1,,1.17% [at 11.4 µM] (inactive)
CC(C)=NO[C@@H](C)CN1CCCCc2nc(C)c(C)cc21,2.51 µM (active),
CCC(C)Nc1nc(OCC(F)(F)F)nc(OCC(F)(F)F)n1 (stereo not given),inactive,
CCCCCCCCn1cc(C(C)=O)c(=O)[nH]c1=O,inactive,

SMILES,AC50,"activity, negative = inhibition"
OC[C@H]1O[C@H](n2cnc3c(NC4CCCC4)nc(Cl)nc32)[C@@H](O)[C@@H]1O,inactive,
CCCCn1cnc2c(c(CC#N)nn2-c2ccccc2)c1=N,0.398 µM (active),
Cn1c(-c2ccccc2)cnc1N,11.2 µM (active),
S=c1[nH]nc(C2CCCCC2)n1/N=C/c1cccs1,2.24 µM (active),
O=C1c2ccccc2N[C@H](c2cc(Cl)cc(Cl)c2O)N1CCc1ccccn1,,15% [at 11.4 µM] (inactive)
Cc1cc2c(nc1C)CCCN2C[C@@H](O)CN1CCN(C)CC1,,-5.57% [at 11.4 µM] (inactive)
COC(=O)C/C=C\[C@@H](C)[C@@H](/C=N\O[C@@H](C)c1cn([C@H](CO)Cc2ccccc2)nn1)NS(=O)(=O)c1ccc(C)cc1,,-17.6% [at 11.4 µM] (inactive)
Cc1ccc(Cl)c(Nc2ccccc2C(=O)O)c1Cl,inactive,
O=c1oc2c(Cl)cc(Cl)cc2cc1-c1nnc(Nc2ccccc2F)s1,inactive,
CC(=O)OC[C@@H]1O[C@H](C/C=N\OCC[C@H]2C=C[C@H](OC(C)=O)[C@@H](COC(C)=O)O2)C=C[C@@H]1OC(C)=O,,-6.46% [at 11.4 µM] (inactive)
Nc1nc(C(=O)O)c(N=Nc2ccccc2)c(=O)[nH]1,,-12.3% [at 11.4 µM] (inactive)
O=C1/C(=C/c2ccccc2)[C@@H](NC2CCCCC2)c2ccccc21,1 µM (active),
O=C(O)C=Cc1ccc(Cn2ccnc2)cc1,0.0794 µM (active),
COC(=O)c1cccc(C(=O)Nc2ccc(C)cc2)n1,inactive,
CCOC(=O)c1oc2ccccc2c1NC(=O)c1ccc2c(c1)OCO2,3.55 µM (active),
O=c1c2c(nc3c(-c4ccccc4)c[nH]n13)CCC2,inactive,
Cc1cccc(/C(N)=N/OC(=O)CCCN2C(=O)c3ccccc3C2=O)c1,inactive,
COc1ccc(OC)c(NC(=O)CSCc2cnn(-c3ccccc3)c2-n2cccc2)c1,inactive,
COc1ccc(-n2c(=O)cnc3cnc(OC)nc32)cc1,inactive,
Cn1ncc2c(Nc3cccc(C(=O)O)c3)ncnc21,inactive,
O=C(O)/C=C\C(=O)Nc1ccccn1,,7.8% [at 11.4 µM] (inactive)

SMILES,AC50,"activity, negative = inhibition"
CC[N+](CC)(CC)CCOc1ccc(/C=C\c2ccccc2)cc1,7.94 µM (active),
O=Nc1ccc(NOC(=O)c2ccc(Br)cc2)cc1,inactive,
O=C(O)c1ccc(C(=O)O)c(C(=O)O)c1.[NH-][C@@H]1CCCC[C@@H]1[NH-].[Pt],,7.05% [at 11.4 µM] (inactive)
CN1CCN(c2ncc3nc(-c4ccc(Cl)cc4)c(=O)n(Cc4cccs4)c3n2)CC1,inactive,
Cn1c(=O)c(-c2cc(F)cc(F)c2)nc2cnc(Oc3ccccc3)nc21,inactive,
Cn1c(=O)c(-c2cccs2)nc2cncnc21,inactive,
COc1cccc2c1[C@@H]1CN(CCCCn3c(=O)[nH]c4c(sc5ncc(-c6ccccc6)nc54)c3=O)C[C@H]1CO2,31.6 µM (active),
COc1ccccc1-c1nnc(NC(C)=O)s1,inactive,
O=C(O)C12CC3(C(=O)O)CC(C(=O)O)(CC(C(=O)O)(C1)C3=O)C2=O,,-4.61% [at 11.4 µM] (inactive)
O=C(c1cc(O)c(O)c([N+](=O)[O-])c1)c1ccccc1F,inactive,
Cc1cc(NC(=O)c2ccccc2Cl)no1,inactive,
COC(=O)c1nnn(Cc2ccccc2)c1N,inactive,
COc1ccc(-n2nnnc2-c2cn(C)nc2C(F)(F)F)cc1,inactive,
N#Cc1cccc(NC(=O)N2CC[C@@]3(CCCN(C(=O)c4ccncc4)C3)C2)c1,inactive,
CC(C)Oc1ccc(CSC(=N)N)cc1,14.1 µM (active),
C[C@@]1(C(NC(=O)c2ccc(-c3ccccc3)cc2)c2ccc(Cl)cc2)C[C@H]1C1CCCCC1 (stereo not given in full),inactive,
COc1ccc(O[C@H]2C=C[C@@H](c3ccccc3)O[C@@H]2CON=C(C)C)cc1,,-3.07% [at 11.4 µM] (inactive)
O=C(O)[C@@H]1[C@@H](C(=O)Nc2ccccc2)[C@@H]2C=C[C@@H]1O2,,2.5% [at 11.4 µM] (inactive)
COC(=O)c1ccc(NC(C)=O)o1,inactive,
O=C(O)CSc1sc(=S)sc1SCC(=O)O,inactive,
c1ccc2c(c1)CCCc1cc(NCCN3CCOCC3)nnc1-2,,-20.8% [at 25.6 µM] (inactive)
